Screening results: PubChem, National Center for Advancing Translational Sciences (NCATS)
FMDV inh = High Throughput Screening for Foot and Mouth Disease Virus Antivirals; FMDV antiviral cell-based qHTS; Potency, µM (top dose mostly 57.9 µM), for the others: at the top dose activity change, negative = inhibition, usual class: inhibitors; 410,000 compounds, 1.2% hits; calls by dose curve; tested in HEK293T cells; note: read-out not given here; potency is the fitted concentration of half-maximal effect; nearly all actives have a fitted effect of over 45% in size
Giardia FBPA inh = qHTS Assay for Inhibitors of Fructose-1,6-bisphosphate Aldolase from Giardia Lamblia; 290,000 compounds, 0.71% hits; purified Giardia FBPA; Potency, µM (titrated, usually from 59.6 µM), for the others: top-dose activity, negative = inhibition, usual class: inhibitors; note: potency is the fitted concentration of half-maximal effect; nearly all actives have a fitted effect of over 55% in size
Target sequence (A8B2U2 whole entry, looked up): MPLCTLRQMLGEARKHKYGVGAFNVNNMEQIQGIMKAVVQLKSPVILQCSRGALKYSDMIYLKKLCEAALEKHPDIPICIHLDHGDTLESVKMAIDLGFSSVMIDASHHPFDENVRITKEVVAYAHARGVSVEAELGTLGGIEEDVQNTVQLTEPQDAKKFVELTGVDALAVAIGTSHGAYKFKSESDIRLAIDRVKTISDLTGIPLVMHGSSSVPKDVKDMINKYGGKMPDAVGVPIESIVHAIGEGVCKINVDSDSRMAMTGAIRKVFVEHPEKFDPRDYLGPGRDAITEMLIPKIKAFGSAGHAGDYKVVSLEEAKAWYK
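40 nM FBPA preincubated 10 min at RT with compound (up to 57.5 uM final), then substrate plus GAPDH/TPI/NAD/arsenate coupling and diaphorase/resazurin added. Fluorescence read after 20 min at RT, 525/598 nm.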
Sm TGR block = qHTS Assay for the Inhibitors of Schistosoma Mansoni Peroxiredoxins | purified TGR, DTNB reduction, TNB absorbance 405 nm | Potency, µM (highest dose often 114 µM), for inactives: at the highest dose activity change, negative = inhibition, actives largely listed as inhibitors | 360,000 compounds, 3% hits; note: potency is the fitted concentration of half-maximal effect; nearly all actives have a fitted effect of over 60% in size
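TGR 20 nM + NADPH 100 uM (dispensed conc.), cpd preinc 15 min RT; start with NADPH (500 uM addition) then DTNB (15 mM addition). Kinetic TNB absorbance, 405 nm filter. Four-parameter Hill fit across titration.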
HCMV inh = qHTS Assay for inhibitors of the human cytomegalovirus (HCMV) | HFF cells, HCMV-luciferase reporter, 72 h; active compounds read low | activity change, negative = inhibition, % at 57.5 µM | 410,000 compounds, 4.5% hits | AID 1259415, 2018; in the data active = activity change below about -60%; inconclusive = no clear call, values can overlap the other calls; inactive = above about -39%
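Two-dose cell screen: HFF monolayers treated with compounds and infected with luciferase-expressing HCMV at 1 PFU/cell, 72 h at 37C, then lysed for luciferase measurement.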
TbPYK inhibitor = qHTS of Trypanosoma Brucei Inhibitors; pyruvate kinase (Trypanosoma brucei), Q57TT1; TbPYK enzyme, Kinase-Glo Plus ATP luminescence, 45 min; Potency, µM (top dose mostly 76.8 µM), for the others: top-dose activity, negative = inhibition, hits mostly inhibitors; 410,000 compounds, 0.12% hits; AID 624173, 2012; note: potency is the fitted concentration of half-maximal effect; nearly all actives have a fitted effect of over 50% in size
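In this concentration-response screen, enzyme-free wells defined baseline while DMSO plates tracked drift. Each reaction combined TbPYK, substrate, compound and 130 uM ADP for 45 min at room temperature. Kinase-Glo Plus luminescence gave the signal.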
RE007 growth inh = qHTS Assay for Inhibitors of the HIV-1 protein Vpr; S. pombe RE007 Vpr strain, BacTiter-Glo ATP luminescence, 24 h; Potency, µM (titrated, usually from 92.2 µM), for inactives: at the top dose activity change, negative = less growth, most hits filed as inhibitors; 360,000 compounds, 0.21% hits; active = well fitted falling curve with a large enough effect; inconclusive = small, poorly fitted or top-dose-only effect; inactive = no such curve, though single readings can be large or run the other way; note: potency is the fitted concentration of half-maximal effect; nearly all actives have a fitted effect of over 50% in size
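Fission yeast RE007 carrying one integrated HIV-1 vpr copy, seeded at OD 0.01 in PMG+AL medium with 23 nL pinned compound. Grown 24 h at 30 degrees; viability read by BacTiter-Glo luminescence after 5 min.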
The depositor's hits bear a star; ? = inconclusive; . = no result shown; [ ] = another dose, or the depositor's remark. Hits are enriched below; roughly 7.7% of the tested compounds scored in any of these assays. Unless noted, calls come from the whole dose curve; as a rule, active = well fitted curve in the direction sought with a large enough effect; inconclusive = small, poorly fitted or top-dose-only effect, or another doubt; inactive = no such curve, though single readings can be large; an effect the other way counts as inactive or inconclusive. % is set by controls: 0 for no effect and ±100 for the full control effect.

SMILES	FMDV inh	Giardia FBPA inh	Sm TGR block	HCMV inh	TbPYK inhibitor	RE007 growth inh
Cc1cc(C(=O)N/N=C/c2ccc(N(C)C)o2)cs1	-16%	.	?	11	?	2%
C=CCSC1=N/C(=C\c2ccsc2)C(=O)S1	0%	-4%	-28%	85	-1%	-25%
Cc1[nH]n(-c2ccccc2)c(=S)c1C=Nc1cccc([N+](=O)[O-])c1	-2%	?	79µM*	-12	3.2µM*	13%
CCOC(=O)N1CCC(NC(=O)CS(=O)(=O)Cc2nc(-c3cccc(OC)c3)oc2C)CC1	-25%	.	1%	45	-4%	13%
Cc1ccn2c(Nc3ccccc3C)c(-c3ccccn3)nc2c1	?	?	-4%	-81*	-1%	-29%
CCC(C)Oc1ccc(/C=C/c2[nH]c(=O)[nH]c(=O)c2[N+](=O)[O-])cc1OC (stereo not given)	32µM*	15%	-21%	?	4%	6%
COc1ccc(CC(=O)NCCS(=O)(=O)N2CCN(c3ccccc3OC)CC2)cc1	-15%	.	1%	-27	-4%	-6%
Cc1ccc(-c2cc(C(F)F)n3ncc(C(=O)N4CCc5ccccc5C4)c3n2)cc1	-22%	4%	0%	-25	-1%	9%
COc1ccc2[nH]c3c(c2c1)CCC/C3=N\N	6%	-15%	45µM*	3	-9%	11%
C[N+]12CCC(CC1)C(=C(c1ccccc1)c1ccccc1)C2	-17%	4%	-8%	?	?	8%
Cc1ccc2nc(-c3ccccn3)c(Nc3ccccc3C)n2c1	?	-20%	0%	-100*	7%	?
Cc1noc(C)c1C(=O)NCc1ccccc1F	10%	7%	10%	-69*	5%	-9%
Cc1nn(CCc2n[nH]c(=S)n2-c2ccc(F)c(Cl)c2)c(C)c1[N+](=O)[O-]	13%	-9%	19%	9	6.3µM*	-9%
Nc1ncc(Br)nc1NC1CCOCC1	.	.	.	44	.	.
Clc1ccc2c(N3CCCC3)ccnc2c1	-17%	2%	-16%	?	2%	-2%
N#Cc1nc(COc2ccccc2F)oc1NCCCn1ccnc1	16%	2%	25µM*	-16	-1%	-4%
COc1cc(OC)c(NC(=O)C(CC(C)C)N2Cc3ccccc3C2=O)cc1Cl (stereo not given)	8%	.	-1%	-65*	-3%	.
Cc1ccc2nc(-c3ccncc3)c(Nc3ccccc3C)n2c1	-24%	.	-4%	?	-9%	.
O=C(O)c1cc(-c2ccccc2)n(-c2ccc(Cl)cc2Cl)n1	-11%	9%	-3%	-16	-1%	25%
C#CCOc1ccc(/C=C2\SC(=S)N(Cc3cccnc3)C2=O)cc1	18%	8%	-5%	-73*	-5%	0%
Cc1occc1-c1n[nH]c(=S)n1-c1ccccc1	-15%	-8%	7%	1	18µM*	-1%
O=[N+]([O-])c1ccccc1/C=N/Nc1nc(N2CCCC2)nc(N2CCCC2)n1	?	2%	3%	58	2%	-23%
O=C(Nc1ccccc1C(F)(F)F)c1cc2nc(-c3ccccc3)cc(-c3ccccc3)n2n1	-16%	.	?	9	-8%	.
Cc1ccc(CN(CC2CCCO2)C(=O)CN2C(=O)C(C(C)C)Oc3ccccc32)o1 (stereo not given)	?	1%	35µM*	-7	?	-2%
CCOC(=O)C1CCN(C(=O)Cc2ccc(C)cc2)CC1	34%	3%	-26%	-17	5%	-10%
SMILES	FMDV inh	Giardia FBPA inh	Sm TGR block	HCMV inh	TbPYK inhibitor	RE007 growth inh
O=[N+]([O-])c1ccc(S(=O)(=O)N/N=C/c2ccco2)cc1	13%	1%	-15%	19	0%	24%
CCc1noc(C)c1C(=O)N1CCSC1=Nc1cccc(Cl)c1C	?	.	2%	-82*	-2%	-9%
Cc1ccccc1Nc1nnc(-c2ccc(C)c(S(=O)(=O)N3CCCCC3)c2)c2ccccc12	0%	.	1%	-63*	2%	.
COC(=O)NCC(c1cccnc1)N1CCN(c2ccccc2F)CC1 (stereo not given)	-19%	3%	3%	16	-3%	-7%
Cc1cc(=O)n2nc(N3CCC(C(=O)NCCCOC(C)C)CC3)sc2n1	-9%	.	0%	1	-6%	.
CCOc1ccc(C(=O)OC(C)C(=O)N2CCN(Cc3ccccc3)CC2)cc1 (stereo not given)	-27%	.	.	0	2%	-30%
CCCCCCCC/C=C\CCCCCCCC(=O)OC[C@@H](O)COP(=O)(O)O	3%[6.7 µM]	4%	.	.	.	.
CN1CCN(Cc2cc(=O)n3ccsc3n2)CC1	-12%	.	-16%	-89*	0%	-2%
CCC1CSC(Nc2ccc(C(=O)/C=C/c3cccc(C)c3)cc2)=N1 (stereo not given)	-24%	0%	10%	-63*	1%	1%
COc1ccc(CCNC(=O)CN(c2cc(OC)ccc2OC)S(=O)(=O)c2ccccc2)cc1	-7%	-5%	0%	55	-5%	5%
CN1CC(=O)N(CC(=O)NCc2ccc3c(c2)OCO3)C1=O	1%	0%	0%	-102*	7%	-1%
NC(=S)NN=C1CCC(C2CCCCC2)CC1 (stereo not given)	-18%	.	.	-80*	-4%	-13%
C[C@@H]1CNC(=O)c2c(C(=O)N3CCN(c4ccccc4)CC3)ncn21	.	.	.	-5	.	.
O=C(OCc1ccccc1)N(CCCCN(CCCNCc1ccccc1)C(=O)OCc1ccccc1)CCCNCc1ccccc1	?	.	.	-97*	3%	53%
Cc1cc(-c2n[nH]c(=S)n2Cc2ccccc2)cs1	-18%	11%	3%	68	3.5µM*	11%
O=S(=O)(NC1CC1)c1ccc(S(=O)(=O)N2CCc3ccccc32)cc1	?	-11%	5%	-81*	1%	-1%
CC(=O)Nc1ccc(NC(=O)Cc2sc(-c3cccnc3)nc2-c2ccc(C)cc2)cc1	31%	0%	.	-25	-4%	-7%
CN(C)CCN(Cc1ccco1)C(=O)c1oc2ccccc2c1NC(=O)c1ccccc1	-15%	.	-6%	-61*	-3%	.
CC(=O)Nc1cccc(NC(=O)CN2C(=O)CCSc3ccccc32)c1	-1%	.	0%	20	-5%	.
